HT1080 IDH1KD tx = HT-1080 IDH1 knockdown cell toxicity (counter line). actives 2% (n = 360,000). HT-1080 IDH1 knockdown viability, ATP luminescence, 48 h. AID 686971. Potency, µM (series often up to 46.1 µM), actives largely listed as cytotoxic
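IDH1KD HT-1080 cells, 750/well, RPMI + 5% FBS; compound pinned after 2 h settling; 48 h, 37 °C; CellTiter-Glo luminescence; % activity normalised to DMSO and no-cell wells; curves fitted, classed by r2 and efficacy.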
DT40 TDP1 no CPT = qHTS for Inhibitors of human tyrosyl-DNA phosphodiesterase 1 (TDP1): qHTS in cells in absence of CPT. DT40 Tdp1-/- hTDP1 cells, no CPT, ATP luminescence, 48 h. Potency, µM (doses to about 46.2 µM), most hits filed as inhibitors. actives 15% (n = 420,000); also: nearly all actives have a fitted effect of over 55% in size
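Cells were dispensed at 400 per well, compounds added by pin tool, plates incubated ≥48 hr at 37 °C, then CellTiter-Glo added for 30 min at room temperature before luminescence reading. Line: DT40 Tdp1-/- complemented with hTDP1; camptothecin omitted.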
HT1080-NT tox = kills 2HG-producing HT-1080-NT fibrosarcoma cells; HT-1080-NT fibrosarcoma viability, CellTiter-Glo ATP luminescence, 48 h; Potency, µM (top dose mostly 46.1 µM), most hits filed as cytotoxic; actives 1.6% (n = 360,000); AID 686970;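 also: NT is the 2HG producing partner of a matched IDH1 knockdown line; nearly all actives have a fitted effect of over 55% in size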
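Luminescent CellTiter-Glo readout after 48 hours of compound exposure at 37 degrees C defined viability of HT-1080-NT cells. Activity was normalized to DMSO wells and cell-free media wells; concentration-response curves were fitted and assigned curve classes.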
TDP1 cell CPT = DT40-hTDP1 cell growth loss with CPT | chicken DT40 Tdp1-/-;hTDP1 cells + 20 nM CPT, ATP luminescence, 48 h | Potency, µM (highest dose often 46.2 µM), hits mostly inhibitors | actives 12% (n = 420,000) | AID 686979; also: nearly all actives have a fitted effect of over 55% in size
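Chicken DT40 Tdp1-/- cells stably complemented with human TDP1 were seeded at 400 cells/well in medium containing 20 nM camptothecin, exposed to pin-transferred compounds, and grown at 37 °C for at least 48 hr. Viability was read as ATP luminescence.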
uPA generation = blocks generation of uPA at the cell surface; cell surface uPA generation assay, qHTS; Potency, µM (doses to about 38.3 µM), most hits filed as inhibitors; actives 0.31% (n = 330,000); AID 540303; active = well fitted inhibition curve with a large enough effect; inconclusive = small, poorly fitted or top-dose-only effect; inactive = no such curve, though single readings can be large or run the other way; tested in mouse RAW 264.7 cells; also: nearly all actives have a fitted effect of over 55% in size
IL1B secr inh = inflammasome signaling inhibition, IL-1 beta readout. AID 743279. THP-1 LPS/ATP IL-1B secretion, AlphaLISA, 16 h; active compounds read low. activity change, % at 57.5 µM. actives 4.7% (n = 360,000); in the data active = activity change below about -50%; inconclusive = mostly about -30% to -49%
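Secreted IL-1B measured by AlphaLISA bead assay after 16 h compound exposure of THP-1 cells; compounds (final up to 57.5 uM) added 1 h before LPS (250 ng/mL) and ATP (1.25 mM) stimulation; lower signal means less secretion.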
Each line names hits and unclear results; the compound was inactive in the other large screens. In the library only some 19% were active in any assay of this set; here they are far more common. Unless noted, calls follow the shape of the dose curve; as a rule, active = well fitted curve in the direction sought with a large enough effect; inconclusive = small, poorly fitted or top-dose-only effect, or another doubt; inactive = no such curve, though single readings can be large; an effect the other way counts as inactive or inconclusive.

Cc1ccccc1C(=O)Nc1c(-c2cccs2)c(=O)c2ccccc2n1C	DT40 TDP1 no CPT inconclusive, TDP1 cell CPT inconclusive
CC1Cc2nc(SCC(=O)N3CCN(c4ccccc4)CC3)n(C)c(=O)c2S1 (stereo not drawn)	DT40 TDP1 no CPT 13µM, TDP1 cell CPT inconclusive
CCCC(C)Sc1nc2c([nH]1)c(=S)n(C)c(=O)n2C (stereo not drawn)	DT40 TDP1 no CPT 4.6µM, TDP1 cell CPT 4.6µM, IL1B secr inh -102
CC[N+](CC)(CC)CC(=O)Nc1ccc(SC(F)F)cc1	HT1080 IDH1KD tx inconclusive, TDP1 cell CPT inconclusive, IL1B secr inh -96
O=C(Nc1ccccn1)c1sc2cc([N+](=O)[O-])ccc2c1Cl	DT40 TDP1 no CPT inconclusive, TDP1 cell CPT 23µM
CCOc1ccc(OCC)c(NC(=O)c2cc(S(=O)(=O)N3CCc4ccccc43)cn2C)c1	DT40 TDP1 no CPT inconclusive (no result: HT1080 IDH1KD tx, HT1080-NT tox, uPA generation, IL1B secr inh)
CC(C)C(=O)Nc1cccc(C(=O)Nc2cc([N+](=O)[O-])ccc2Cl)c1	DT40 TDP1 no CPT inconclusive
Cc1ccc(S(=O)(=O)c2ccsc2NC(=O)c2ccccc2)cc1	DT40 TDP1 no CPT inconclusive
Cc1ccc(S(=O)(=O)N(C)C)cc1NC(=O)COC(=O)/C=C/c1ccc(F)cc1	none
Cc1ccc(NC(=O)Cn2c(C)cc(C)c(C#N)c2=O)cc1	none (no result: HT1080 IDH1KD tx, HT1080-NT tox, uPA generation, IL1B secr inh)
CCOC(=O)c1ccc(-c2ccc(/C=N/NC(=O)c3cncc(Br)c3)o2)cc1	DT40 TDP1 no CPT 23µM, TDP1 cell CPT inconclusive
CN1CCN(c2ncc3nc(-c4cccs4)c(=O)n(C[C@H]4CCCO4)c3n2)CC1	DT40 TDP1 no CPT 5.2µM, TDP1 cell CPT 12µM (no result: HT1080 IDH1KD tx, HT1080-NT tox, uPA generation, IL1B secr inh)
CC(=O)N1CCC(C(=O)N2c3ccccc3N=C(c3ccc(C(F)(F)F)cc3)C2C(=O)NC2CCCC2)CC1 (stereo not drawn)	DT40 TDP1 no CPT inconclusive, TDP1 cell CPT inconclusive (no result: uPA generation)
S=C(Nc1ccccc1)N1CCC(Cc2ccccc2)CC1	HT1080 IDH1KD tx inconclusive, DT40 TDP1 no CPT 3.66µM, HT1080-NT tox inconclusive, TDP1 cell CPT 4.11µM, IL1B secr inh -69.2
N#CCCn1cc(/C=N/N=C2\NC(=O)C(CC(=O)O)S2)c(-c2ccc(F)cc2)n1 (stereo not drawn)	none
S=C(NCCc1ccccc1)N1CCN(Cc2ccccc2)CC1	DT40 TDP1 no CPT inconclusive, TDP1 cell CPT 29µM
Cn1nc([N+](=O)[O-])nc1Sc1ccc(Cl)cc1	DT40 TDP1 no CPT inconclusive, TDP1 cell CPT inconclusive
CCN(c1ccccc1)S(=O)(=O)c1ccc(OC)c(NC(=O)c2ccc(=O)[nH]c2)c1	none
COc1ccccc1-c1cc(C(=O)NC2CCCC2)no1	DT40 TDP1 no CPT inconclusive
CCc1cccc(NC(=O)C2CCCN2S(=O)(=O)c2ccccc2C(F)(F)F)c1 (stereo not drawn)	DT40 TDP1 no CPT 21µM, TDP1 cell CPT inconclusive
COc1cccc(NC(=O)N2CCC(n3c(C)nc4cccnc43)CC2)c1	none (no result: HT1080 IDH1KD tx, HT1080-NT tox, uPA generation, IL1B secr inh)
Cc1ccc2nc(-c3ccccc3)nn2c1	DT40 TDP1 no CPT inconclusive
CCOC(=O)c1c(NC(=O)CSc2nc3nc(C)cc(C)n3n2)sc(CC)c1C	DT40 TDP1 no CPT inconclusive, TDP1 cell CPT 12µM
COc1cc(C(C(=O)NCc2ccccc2)N(C(=O)c2snc(C(N)=O)c2N)C2CCCC2)cc(OC)c1OC (stereo not drawn)	none
Cc1ccc(C)c(C(Nc2ccccc2)c2ccc3ccc(C)nc3c2O)c1 (stereo not drawn)	HT1080 IDH1KD tx inconclusive, DT40 TDP1 no CPT 18µM, HT1080-NT tox inconclusive, TDP1 cell CPT 21µM (no result: uPA generation)
O=C1Nc2ccc(Cl)cc2C12Nc1ccccc1-c1nnc(SCc3ccccc3F)nc1O2 (stereo not drawn)	DT40 TDP1 no CPT inconclusive, TDP1 cell CPT 14.6µM
COc1ccc(C(=O)NCCCN2CCN(CCCNC(=O)c3ccc(OC)c(OC)c3)CC2)cc1OC	none
CCC(C)[C@H]1CN=C(N)N1CCc1cccc2ccccc12 (stereo partly drawn)	DT40 TDP1 no CPT 2.1µM, HT1080-NT tox inconclusive, TDP1 cell CPT 1.8µM, IL1B secr inh inconclusive

Screening data deposited in PubChem BioAssay by National Center for Advancing Translational Sciences (NCATS).
